The list is not random: actives were taken first. Their share in the collection is about 9.6%.
Insulin prom inh: inhibitors of insulin promoter-driven GFP, primary screen, imaging, TRM-6 cells (human fetal islet line), eGFP reporter, cell count; 0.9% of 130,000 active; reporter expression induced with tamoxifen; inhibition, % at 2 µM;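 active = inhibition above the mean plus 3 SD, with well images judged a real hit on visual review, cut at about 60% in these data, passing the limit was not always enough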
Autophagy HCS: autophagy modulators in MEF cells, primary screen, imaging, high-content, MEF GFP-LC3. MEF GFP-LC3 puncta imaging; test concentration mostly 10 µM. calls only at 10 µM (by protocol). 0.98% of 190,000 active. AID 463193, 2010;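 active = percentage of spot-positive cells more than 3 SD above its plate mean, without a fluorescence outlier flag or 80% toxicity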
bCat KO growth: primary screen for growth suppressors in beta-catenin knockout HCT116 cells (colon tumor, human) | viability, % at 10 µM | 1.5% of 140,000 active | HCT116 beta-catenin knockout viability, CellTiter-Glo, 60 h; active compounds read low | AID 818, 2007;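 active = viability at or under a set limit, the compound median less 4 SD, cut at about 6% in these data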
Lmaj promast: Leishmania major promastigote growth inhibition, primary screen; Leishmania major promastigotes, resazurin fluorescence viability; inhibition, % at 10 µM; 9% of 200,000 active; AID 1063, 2008; in the data active = inhibition above about 50%;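 also: promastigotes grown with compound for 44 hours at 28 °C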
Insulin prom up: insulin promoter activators in MIN6 cells, imaging, high-content screening, mouse beta cells. MIN6 insulin promoter-GFP reporter; active compounds read high. z-score at 5 µM. 0.3% of 190,000 active;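 active = z-score above 3 at 5 µM with at least 500 cells counted in the well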
PTEN del growth: growth suppression of PTEN-null HCT116, primary screen, cell-based, CellTiter-Glo. HCT116 PTEN-null viability, 60 h; active compounds read low. viability, % at 10 µM. 1.2% of 140,000 active. AID 827, 2007;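 active = viability at or below a set limit, 4 SD under the median of all tested compounds, cut at about 3.7% in these data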;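 also: PTEN knockout HCT116 line with beta catenin targeted HCT116 as companion control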
Of the large screens only hits and unclear results are named; the others gave an inactive call.

O=C(N/N=C1\CCCc2ccccc21)c1ccccc1[N+](=O)[O-]	Lmaj promast 99.8 (no result: Insulin prom up)
CC12CCC(C(=O)N3CCCc4ccccc43)(CC1=O)C2(C)C (stereo unspecified)	none
C=C(C)c1cccc(C(C)(C)NC(=O)NC(c2ccccc2)c2ccc(OC)cc2)c1 (stereo unspecified)	Lmaj promast 98
NS(=O)(=O)c1ccc(CCNC(=O)/C=C/c2ccc([N+](=O)[O-])cc2)cc1	none (no result: bCat KO growth, PTEN del growth)
O=C(NCC1CCCO1)c1sc2ccccc2c1Cl (stereo unspecified)	none
CCOC(=O)C(C(=O)OCC)C1CS(=O)(=O)CC1C(C(=O)OCC)C(=O)OCC (stereo unspecified)	none (no result: Insulin prom up)
COc1ccc(-c2nc3ccccc3[nH]2)cc1	Insulin prom inh 94
N#CCCn1c(=S)[nH]c2ccccc21	none (no result: Insulin prom inh)
CCOc1ccc(Nc2ccnc3cc(Cl)ccc23)cc1	none (no result: Insulin prom inh, Autophagy HCS, bCat KO growth, Lmaj promast, PTEN del growth)
CCN(CC)S(=O)(=O)c1cc(C(=O)N2CCc3ccccc32)ccc1Cl	Lmaj promast 75
CCn1cc(S(=O)(=O)CC(=O)Nc2cc(C)ccc2C)c2ccccc21	none (no result: Insulin prom inh)
COc1ccccc1N(C)S(=O)(=O)c1ccc(C(=O)NC2=NCCS2)cc1	Lmaj promast 96 (no result: Insulin prom up)
C=CCNC(=O)C1CCN(S(=O)(=O)c2ccc(Br)cc2)CC1	Insulin prom up 3.1 (no result: Insulin prom inh)
CC1CCN(CCCNC(=O)c2cc3sccc3n2C)CC1	Lmaj promast 92 (no result: Insulin prom inh)
CCc1ccc(/C(C)=N\Nc2ccc([N+](=O)[O-])cc2)cc1	Autophagy HCS active
CCC1CCCCN1C(=O)COC(=O)c1cc(Br)ccc1Cl (stereo unspecified)	none (no result: Insulin prom inh, bCat KO growth, PTEN del growth)
Cc1cc(C(=O)O)oc(=O)c1	none (no result: Insulin prom inh, Autophagy HCS, bCat KO growth, Lmaj promast, PTEN del growth)
CCCCOc1ccc(Cl)cc1CSc1nnc(CC)n1N	Lmaj promast 87.9
CCOC(=O)CN(C(=O)CSc1nnc(CNc2ccc(F)cc2)o1)c1ccccc1	none (no result: Insulin prom inh, Insulin prom up)
CCc1ccc(OCC(=O)NC(C)(C)C)cc1	Lmaj promast 62.7
COc1ccc(C2C(C(=O)c3cccs3)=C(O)C(=O)N2c2cccc(C)n2)cc1 (stereo unspecified)	none (no result: Insulin prom inh, Autophagy HCS, bCat KO growth, Lmaj promast, PTEN del growth)
CC(=O)c1cccc(N(CC(=O)Nc2ccc(F)cc2)S(C)(=O)=O)c1	none
O=S(=O)(c1ccc(F)cc1)N1CCC(N2CCCCCC2)CC1	Lmaj promast 98
COc1cccc(Nc2nc(NCC3CCCO3)c3ccccc3n2)c1 (stereo unspecified)	bCat KO growth 1.3, Lmaj promast 100, Insulin prom up inconclusive, PTEN del growth 1.2
Cc1ccc2c(C)nc(Nc3nc(CSc4nnnn4-c4ccccc4)cc(=O)[nH]3)nc2c1	bCat KO growth 2.7, PTEN del growth 3.3
CCC(C)NCCOCCOc1ccc(Cl)c(C)c1C (stereo unspecified)	Lmaj promast 98
C=CCc1cc(Cl)ccc1OCCOCCNC(C)CC (stereo unspecified)	Lmaj promast 90 (no result: Insulin prom inh, bCat KO growth, PTEN del growth)
Cn1c(-c2sc3ccccc3c2Cl)n[nH]c1=S	none (no result: Insulin prom up)
O=C(NCCNc1ccc(Cl)cc1[N+](=O)[O-])c1cccnc1	none (no result: Insulin prom inh, bCat KO growth, PTEN del growth)
Cc1ccc(C(C[N+](=O)[O-])c2c(C)[nH]n(-c3ccccc3)c2=O)cc1 (stereo unspecified)	Lmaj promast 97
COc1cc2cc(CN(CCc3cccc(C)c3)C(=S)NCCCN(C)C)c(=O)[nH]c2cc1OC	Lmaj promast 52.1
O=C(Cn1cnc2ccccc21)N1CCN(S(=O)(=O)c2ccccc2)CC1	none (no result: Insulin prom inh, bCat KO growth, PTEN del growth)
O=C(Cn1c2c(sc1=O)C1c3ccccc3OCC1CS2)Nc1ccc(Cl)c(Cl)c1 (stereo unspecified)	Lmaj promast 96
NC(=O)CN1C(=O)C(O)(CC(=O)/C=C\c2ccc3c(c2)OCO3)c2ccccc21 (stereo unspecified)	none (no result: bCat KO growth, PTEN del growth)
COc1ccccc1/C=N/NC(=O)c1ccc(NC(=O)c2cccc([N+](=O)[O-])c2)cc1	none (no result: bCat KO growth, PTEN del growth)
CCCC(=O)NC(c1ccccc1OC)c1ccc2cccnc2c1O (stereo unspecified)	Lmaj promast 100.2 (no result: bCat KO growth, PTEN del growth)
O=C1Nc2ccccc2/C1=N\c1sc2c(c1C(=O)Nc1ccccc1)CCCC2	Autophagy HCS active
O=C(O)c1cc(-c2ccc(Cl)cc2)n(-c2ccccc2)n1	none (no result: bCat KO growth, PTEN del growth)
Cc1ccc(-n2c(-c3nn(C)cc3Cl)n[nH]c2=S)cc1	none (no result: Insulin prom inh)
N#Cc1ccc(Cl)cc1NC(=O)COC(=O)c1ccc2c(c1)OCCO2	none
NC(=O)NCCC1=CCCCC1	none
CCOc1cc(C(=S)N2CCOCC2)ccc1OS(=O)(=O)c1ccc(NC(C)=O)cc1	none (no result: Insulin prom inh)
COc1cccc(CNn2c(-c3cccc(C)c3)nc3ccccc3c2=O)c1O	Lmaj promast 54 (no result: Insulin prom inh)
CN(C)c1ccc(C(CNC(=O)c2ccccc2Br)c2c[nH]c3ccccc23)cc1 (stereo unspecified)	Lmaj promast 94
CCOc1ccc(N2C(=O)/C(=C/c3cccs3)N(C)C2=S)cc1	none
CC(=O)N(C)c1ccc(NC(=O)c2ccco2)cc1	none (no result: Insulin prom up)

From PubChem BioAssay
